Screens from PubChem BioAssay.
HP1b binding inh: HP1-beta chromodomain-methylated histone interaction inhibition | P83916 | AlphaScreen HP1-beta / biotin-H3K9me3 peptide binding | Potency, µM (doses to about 114 µM), usual class: inhibitors | hit rate 0.56% among 390,000 | AID 540317; further: nearly all actives have a fitted effect of over 70% in size
Target sequence (P83916 whole entry, looked up): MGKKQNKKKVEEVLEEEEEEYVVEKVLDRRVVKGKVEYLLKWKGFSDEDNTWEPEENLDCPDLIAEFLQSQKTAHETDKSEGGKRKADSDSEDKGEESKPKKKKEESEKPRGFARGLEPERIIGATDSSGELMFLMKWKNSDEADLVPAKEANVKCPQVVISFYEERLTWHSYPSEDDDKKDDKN
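AlphaScreen: HP1-beta (50 nM) preformed 30 min with biotin-H3(1-18)K9me3 peptide (50 nM) in PBS pH 7.4, 0.01% Tween-20. Compound added for 30 min at RT, then streptavidin donor/nickel chelate acceptor beads (10 ug/mL) for 30 min.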
JMJD2A Tudor: JMJD2A Tudor domain (human) inhibition; O75164; AlphaScreen JMJD2A-Tudor / H3K4me3 peptide binding; Potency, µM (doses to about 114 µM), usual class: inhibitors; hit rate 4.4% among 390,000; further: nearly all actives have a fitted effect of over 50% in size
BAZ2B block: blocks human BAZ2B. AlphaScreen BAZ2B-H3K14Ac peptide displacement. AID 504333. Potency, µM (doses to about 114 µM), usual class: inhibitors. hit rate 4.4% among 360,000; further: nearly all actives have a fitted effect of over 60% in size
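Inhibition is scored as reduced AlphaScreen emission. The BAZ2B/b-H3(5-23)K14Ac complex (50 nM each) in PBS pH 7.4, 0.01% Tween-20 meets compound (up to 110 uM) for 30 min at RT before bead addition.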
G9a block: G9a (human) methyltransferase inhibition. hit rate 8.8% among 350,000. G9a H3K9 monomethylation, AlphaScreen, 2 h. Potency, µM (highest dose often 102 µM), usual class: inhibitors. Q96KQ7; further: nearly all actives have a fitted effect of over 75% in size
Target sequence (Q96KQ7 913-1193 limits assumed): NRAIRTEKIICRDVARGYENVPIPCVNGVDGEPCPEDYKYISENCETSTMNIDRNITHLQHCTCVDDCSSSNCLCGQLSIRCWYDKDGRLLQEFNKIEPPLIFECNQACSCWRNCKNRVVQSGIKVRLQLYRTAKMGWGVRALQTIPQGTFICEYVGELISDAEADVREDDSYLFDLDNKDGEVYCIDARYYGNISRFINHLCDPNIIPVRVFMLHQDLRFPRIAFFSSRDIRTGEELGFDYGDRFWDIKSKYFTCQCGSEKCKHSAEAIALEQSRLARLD
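G9a (20 nM) preincubated 15 min RT with compounds, then 500 nM biotinylated H3K9 peptide and 20 uM SAM added; 2 h RT reaction. Monomethyl-H3K9 product detected by AlphaScreen with anti-H3K9me1 antibody, streptavidin donor and anti-rabbit IgG acceptor beads.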
Sfp PPTase inh: inhibitors of Bacillus subtilis Sfp phosphopantetheinyl transferase; Potency, µM, most hits filed as inhibitors; hit rate 3.5% among 310,000; Biochemical Sfp PPTase activity, qHTS;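 further: the enzyme is Sfp with the accession as filed and its product quenches rhodamine fluorescence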
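Fluorescence-quenching assay: 15 nM Sfp-PPTase preincubated 15 min at room temperature with compound, then 5 uM rhodamine-CoA and 12.5 uM BHQ-2-labelled YbbR peptide added. Fluorescence (ex 525/em 598 nm) read at start and after 30 min; difference gives rate.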
PLK1 PBD inh: inhibitors of human PLK1 polo-box domain binding | Plk1 PBD binding of FITC phosphopeptide, fluorescence polarization | Potency, µM, actives largely listed as inhibitors | hit rate 2.8% among 360,000; further: series mostly up to about 57 µM; nearly all actives have a fitted effect of over 65% in size
Of the large screens only hits and unclear results are named; the others gave an inactive call; ! = a repeat was not active. Most compounds without a hit are left out; they make up all but 12% or so of the library. The call rests on the fitted dose curve; in most records, active means well fitted curve in the direction sought with a large enough effect; inconclusive means small, poorly fitted or top-dose-only effect, or another doubt; inactive means no such curve, though single readings can be large; an effect the other way counts as inactive or inconclusive.

COCCNc1ncnc2c1cnn2-c1cc(Cl)ccc1C	none (no result: Sfp PPTase inh, PLK1 PBD inh)
O=[N+]([O-])c1ccc(/C=N/n2c(COc3ccccc3)n[nH]c2=S)cc1	JMJD2A Tudor 79.4µM, BAZ2B block inconclusive, G9a block inconclusive, PLK1 PBD inh inconclusive
Brc1c(CSc2nncn2-c2ccccc2)nc2ncccn12	G9a block 56µM
N/C(=N\OCc1ccc([N+](=O)[O-])cc1)c1ccncc1	BAZ2B block inconclusive, G9a block inconclusive
COc1ccc(C)cc1NC(=O)CN1CCN(c2ccccc2F)CC1	none
O=C1c2ccccc2CCC1CNCCc1ccc(O)cc1 (stereo not given)	G9a block 7.94µM, Sfp PPTase inh 56.2µM (no result: HP1b binding inh, JMJD2A Tudor, BAZ2B block, PLK1 PBD inh)
Cc1ccc(C(=O)Nc2ccccc2C(=O)NC(Cc2ccccc2)C(=O)O)cc1 (stereo not given)	BAZ2B block inconclusive
CC(=O)Nc1ccc(C2=NN(C)C(=NCc3ccccc3)SC2)cc1	JMJD2A Tudor 45µM, G9a block inconclusive, PLK1 PBD inh 30µM (no result: BAZ2B block)
C=CCNC(=O)C(=O)NCCCN1CCOCC1	none (no result: G9a block)
Cc1ccc(-c2c(C#N)c(N)nc3c2CCCCC3)o1	G9a block 79µM, Sfp PPTase inh 50µM
CCNc1nc(ON=C(C)C)nc(N(C)C)n1	none
COc1ccc(CN(CC(O)COc2cccc3[nH]cc(C)c23)C(C)(C)C)cc1 (stereo not given)	HP1b binding inh inconclusive, JMJD2A Tudor 50µM, BAZ2B block inconclusive, G9a block inconclusive
CN(C)CCCCOc1ccc(F)cc1	HP1b binding inh inconclusive, JMJD2A Tudor 0.891µM, BAZ2B block 79.4µM, G9a block 8.91µM, PLK1 PBD inh inconclusive
COc1ccc(S(=O)(=O)N(C)[C@H]2C[C@H]3c4cc(Oc5ccccc5C)ccc4CCN3C(=O)[C@H]2[C@H](C)O)cc1	none (no result: HP1b binding inh, JMJD2A Tudor, BAZ2B block, G9a block, Sfp PPTase inh)
CCCOc1ccc(/C=N/NC(=O)CN2CCCCC2)cc1	none
Cc1cc(C)c(NC(=O)Nc2ccc3c(c2)OCO3)c(C)c1	none (no result: G9a block)
CCOc1ccc(/C=N/NC(=O)C(C)N(c2ccc(OC)cc2)S(C)(=O)=O)cc1 (stereo not given)	none
CCn1c(SCC(=O)Nc2ccc(N(C)C)cc2)nnc1-c1ccco1	G9a block 39.8µM
O=S(=O)(O)c1ccc(N=Nc2ccccc2)cc1	G9a block inconclusive
CCn1c2ccccc2c2cc(NC(=O)CSc3nccc(=O)[nH]3)ccc21	G9a block 35.5µM
CCOc1ccc(-n2c(=S)sc3c(=O)[nH]c(SCC(=O)C(C)(C)C)nc32)cc1	JMJD2A Tudor inconclusive, PLK1 PBD inh inconclusive
CC(C(=O)Nc1ccc(O)cc1C(=O)O)N1C(=O)/C(=C\c2cccs2)SC1=S (stereo not given)	HP1b binding inh inconclusive, JMJD2A Tudor 45µM, BAZ2B block 50µM, G9a block 7.9µM, Sfp PPTase inh 22µM, PLK1 PBD inh 6.7µM
O=C(O)CCN1Cc2ccccc2C1=O	JMJD2A Tudor inconclusive, BAZ2B block inconclusive, G9a block 50µM
CN(c1ccccc1)S(=O)(=O)c1cccc(NC(=O)CN2CCc3ccccc3C2)c1	none (no result: BAZ2B block)
Cc1nn(-c2ccccc2)c2c1C(c1ccncc1)C(C#N)=C(N)O2 (stereo not given)	G9a block 15.8µM, Sfp PPTase inh inconclusive
CCOc1cccc(OCCCNCCCOC)c1	HP1b binding inh inconclusive, JMJD2A Tudor 2.8µM, BAZ2B block 40µM, G9a block inconclusive
COc1ccc(-n2c(COc3ccc(Cl)cc3Cl)n[nH]c2=S)cc1	none (no result: HP1b binding inh, JMJD2A Tudor, BAZ2B block, G9a block, Sfp PPTase inh)
O=S(=O)(c1ccccc1)N1CCN(C2CCN(Cc3ccccc3)CC2)CC1	none
CCOc1ccc(NC(=O)c2ccc(NCC(=O)N3CCCCCC3)cc2)cc1	G9a block 25µM
CCN(CC)CCCNC(=O)c1nn(-c2ccc(C)cc2)c(=O)c2c1c1ccccc1n2C	none (no result: BAZ2B block, Sfp PPTase inh, PLK1 PBD inh)
COc1ccc(C2C(C(=O)c3ccc(C)o3)=C(O)C(=O)N2CC2CCCO2)cc1OC (stereo not given)	BAZ2B block inconclusive (no result: G9a block)
Cc1ccccc1-n1nc2c(c1NC(=O)c1ccc(Br)o1)CSC2	JMJD2A Tudor inconclusive, G9a block 45µM, Sfp PPTase inh inconclusive
O=S(=O)(c1ccc2ccccc2c1)N1CCN(Cc2ccccn2)CC1	JMJD2A Tudor 3.2µM, BAZ2B block 79µM, G9a block inconclusive, Sfp PPTase inh 71µM
C=CCc1cccc(CNc2c(C)cc(C)cc2C)c1O	none
CN1CCN(C(=O)C2CCCN(S(=O)(=O)c3ccccc3)C2)CC1 (stereo not given)	JMJD2A Tudor 20µM, BAZ2B block inconclusive, Sfp PPTase inh inconclusive (no result: G9a block)
CCOc1ccc(NC(=O)C(=O)NCc2ccco2)cc1	none (no result: Sfp PPTase inh, PLK1 PBD inh)
N=C1C(c2ccccc2)=C(O)CN1CCO	PLK1 PBD inh 24µM
CCOC(=O)N1CCN(C(=O)CSc2nc3c(cnn3-c3ccc(C)cc3)c(=O)[nH]2)CC1	G9a block inconclusive
COC(=O)C1=C(C)N(CCc2ccccc2)C(=O)C1	G9a block inconclusive
Cn1ccnc1SCC(=O)N1CCc2ccccc21	G9a block inconclusive
CN1CCc2c(sc3c2C(=O)NC(c2ccccc2)N3)C1 (stereo not given)	G9a block 40µM, Sfp PPTase inh 56µM
Cc1ccoc1C(=O)NCc1occc1C(=O)O	JMJD2A Tudor inconclusive, BAZ2B block inconclusive, G9a block 44.7µM
Cc1ccc(-c2nnn(CC(=O)N(c3cccc(O)c3)C(C(=O)NC(C)(C)C)c3cccs3)n2)o1 (stereo not given)	G9a block 45µM
COC(=O)CN1C(=O)Nc2ccc(Br)cc2C1c1ccccc1Cl (stereo not given)	G9a block 70.8µM
Oc1ccccc1C1=NN(c2ccccc2)C(c2ccc(F)cc2)C1 (stereo not given)	none
O=C1CNC(=O)/C1=C/c1ccccc1	PLK1 PBD inh 6µM
NNC(=S)Nc1c(Br)cc(F)cc1Br	G9a block 35.5µM
COc1ccccc1C(CNC(=O)C(C)Oc1ccc(Br)cc1)N1CCCC1 (stereo not given)	G9a block inconclusive (no result: Sfp PPTase inh)
CCCCc1nn2c(=O)cc(COC(=O)c3cccc(NC(=O)c4cccc(Cl)c4)c3)nc2s1	none (no result: Sfp PPTase inh, PLK1 PBD inh)
CN(C(=O)CSc1nnc(Nc2ccccc2)s1)c1c(N)n(Cc2ccccc2)c(=O)[nH]c1=O	G9a block inconclusive, Sfp PPTase inh inconclusive, PLK1 PBD inh 21µM
CCn1c(C)nc2cc(C(=O)NNC(=S)Nc3ccc(OC)cc3)ccc21	G9a block 40µM
CCCc1nc2c(s1)CCc1onc(-c3ccc(OC)cc3)c1-2	HP1b binding inh inconclusive, PLK1 PBD inh 27µM (no result: BAZ2B block, G9a block, Sfp PPTase inh)
CCCc1nc2ccc(NC(=O)c3cccs3)cc2c(=O)n1Cc1ccccc1Cl	HP1b binding inh inconclusive, JMJD2A Tudor inconclusive, PLK1 PBD inh 30µM
Cc1nc(-c2ccc(S(=O)(=O)N3CCN(C4c5ccccc5-c5ccccc54)CC3)s2)cs1	HP1b binding inh inconclusive, G9a block 56µM
